# Experimental data: PubChem BioAssay (NCI)
# The panel holds about 83,000 compounds, 20% with a hit somewhere; the sample as a whole holds those more often.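 The endpoint reported here, percent growth, reads 100 for growth as untreated, 0 for no net growth and -100 for all cells dead.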 Unmarked numbers belong to inactive results. Active and inactive are the calls of the source. Rule for the calls: active = growth percent below 10; inactive = the rest.
# Tests used:
# Experiment in all cases: NCI-60 one-dose screen, 48 h (100 = growth as untreated, 0 = no growth, -100 = all killed)
# Settings in all cases: 10 µM unless noted
# RPMI-8226 leukemia = tested on: RPMI-8226 leukemia
# OVCAR-8 ovarian = tested on: OVCAR-8 ovarian
# OVCAR-5 ovarian = tested on: OVCAR-5 ovarian
# SK-OV-3 ovarian = tested on: SK-OV-3 ovarian
# IGROV1 ovarian = tested on: IGROV1 ovarian
# OVCAR-3 ovarian = tested on: OVCAR-3 ovarian
# HS 578T breast = tested on: HS 578T breast
# NCI/ADR-RES ovarian = tested on: NCI/ADR-RES ovarian
# T-47D breast = tested on: T-47D breast
# OVCAR-4 ovarian = tested on: OVCAR-4 ovarian
Compound,growth (RPMI-8226 leukemia),growth (OVCAR-8 ovarian),growth (OVCAR-5 ovarian),growth (SK-OV-3 ovarian),growth (IGROV1 ovarian),growth (OVCAR-3 ovarian),growth (HS 578T breast),growth (NCI/ADR-RES ovarian),growth (T-47D breast),growth (OVCAR-4 ovarian)
COc1ccc(/C=C/C(=O)Nc2cccnc2Nc2ccc(F)cc2)cc1,88.6%,92.7%,104%,101%,117%,112%,103%,93.1%,87.7%,
O=C1NC(=O)/C(=C\c2ccccc2)C2=C1CCCC2,51.3%,-6.04% (active),80%,152%,,-73.9% (active),35.2%,61.2%,198%,
COc1ccc2c(c1)C(=O)c1c-2c(OCCN(C)C)nc2cc(OC)ccc12,-25.4% (active),4.01% (active),44.9%,23.9%,6.3% (active),32.5%,35.6%,-11.3% (active),47.1%,
Cc1cc(C(C)(C)C)cc(C)c1CC1=NCCN1,114%,107%,,124%,108%,112%,102%,101%,,117%
O=C(Nc1cccc([N+](=O)[O-])c1)c1cccc(C(=O)Nc2cccc([N+](=O)[O-])c2)c1,65.9%,28.6%,95.6%,68.6%,,71.1%,9.17% (active),62.2%,68.4%,
Clc1ccc2c(Nc3ccc4oc(NCCN5CCCC5)nc4c3)ccnc2c1,77%,94.3%,101%,114%,93.7%,82.7%,97.1%,101%,91.9%,
C/C(=N\N1CC(=O)NC1=O)c1ccc([N+](=O)[O-])o1,71%,98.2%,111%,,99.6%,102%,108%,93.7%,102%,
O=C(/C(=C/c1ccc([N+](=O)[O-])cc1)c1ccccc1)c1ccccc1,-10.5% (active),8.51% (active),76.3%,92.7%,74.1%,16.4%,57.9%,46.5%,72%,
O=[P@@]1(c2ccccc2)O[C@H](COCc2ccccc2)[C@@H](OCc2ccccc2)[C@H](OCc2ccccc2)[C@H]1NCc1ccccc1,5.97% (active),23.7%,11.8%,41.7%,,18.6%,,12.5%,15.9%,
N=c1ccn2c(n1)O[C@@H]1[C@@H](O)[C@H](CO)O[C@@H]12,94.4%,25.7%,81%,61.7%,71.4%,,,41.6%,92.7%,
Cc1cc(C(=O)O)c(C)cc1C(=O)O,102%,104%,96%,106%,85.3%,136%,122%,105%,104%,
COC(=O)CCC1=C(C)C(C)=N/C1=C\c1[nH]c(-c2ccc[nH]2)cc1OC,-61.8% (active),5.55% (active),22.7%,16.2%,18.4%,-34.5% (active),-6.06% (active),6.26% (active),7.35% (active),
O=C(c1ccccc1)c1ccccc1Cl,88.5%,108%,104%,108%,106%,106%,102%,105%,98.9%,
CCC[C@H](N[C@@H](C)C(=O)N1[C@H](C(=O)O)C[C@@H]2CCCC[C@@H]21)C(=O)OCC,109%,102%,88.9%,113%,108%,104%,98%,98.5%,124%,
CCOc1nc(-c2ccccc2)cc2c(O)c(C(=O)n3nc(C)cc3C)[nH]c(=O)c12,103%,101%,106%,102%,97.4%,112%,115%,111%,107%,
CCN(CC)c1ccc(N=Nc2cc(Cl)ccc2Cl)c(NC(=O)CCC(=O)O)c1,97.6%,89.2%,92.5%,97.5%,92.2%,96.8%,95.1%,95.5%,90.2%,
CN(C)c1ccc(/C=C(\C#N)c2nc3ccccc3c(=O)[nH]2)cc1,140%,97.1%,86.8%,114%,-10.8% (active),114%,71.4%,76.9%,92.1%,

Compound,growth (RPMI-8226 leukemia),growth (OVCAR-8 ovarian),growth (OVCAR-5 ovarian),growth (SK-OV-3 ovarian),growth (IGROV1 ovarian),growth (OVCAR-3 ovarian),growth (HS 578T breast),growth (NCI/ADR-RES ovarian),growth (T-47D breast),growth (OVCAR-4 ovarian)
NC(=O)NN=C(C1CC1)C1CC1,114%,123%,101%,,109%,106%,97%,105%,107%,
COc1ccc2[nH]c(-c3ccccc3)cc2c1,48.5%,103%,109%,110%,100%,101%,105%,113%,72%,
COc1cc2c(cc1OC)C1CCN3C(=O)CCC3N1CC2 (stereo not given),102%,113%,109%,112%,125%,113%,97.9%,99.6%,105%,
NS(=O)(=O)c1ccc(NC2=C(Cl)C(=O)c3ccccc3C2=O)cc1,61.2%,88.6%,102%,90.2%,75.3%,98%,142%,93.6%,-48.3% (active),
O=C(O)c1ccccc1C(=O)OC1CCCC2CCCC21 (stereo not given),111%,106%,99.2%,112%,,122%,,99%,96.1%,
CC(O)c1nc2c(c(=O)n(C)c(=O)n2C)n1C (stereo not given),,105%,104%,102%,,108%,118%,113%,97.6%,104%
O=C(/C=C/c1ccccc1Cl)c1ccc(O)cc1,,96.8%,138%,86%,,,80.5%,97%,58.8%,63.3%
CCOC(=O)c1cc(-c2cccnc2)nc2c(Cl)cc(Cl)cc12,,104%,92%,91.2%,,80%,95%,94%,85.3%,89.9%
O=C(CSCC(=O)N/N=C/c1ccccc1O)N/N=C\c1ccccc1O,,28.3%,56.2%,27.8%,18.9%,34.5%,,26.1%,35.5%,27.5%
CC(=O)NC1(C(=O)O)CCCC1,,99.8%,158%,118%,,112%,122%,140%,128%,112%
CCCCCCCC/C=C\CCCCCCCCOc1ccccc1CC(=O)NCC[N+]1(C)CCCC1,,80.9%,62.1%,89.6%,10.9%,,86.9%,110%,90.5%,86.8%
CSc1ncc2ncn(C3OC(CO)C(O)C3O)c2n1 (stereo not given),,138%,156%,104%,,,95.2%,143%,101%,101%
CCOC(=O)c1c(C)c(C(=O)OCC)n(C)c1C,,120%,114%,98%,,,,118%,90.7%,101%
c1ccc(-n2nnnc2-c2cccc3ccccc23)cc1,,30.5%,35.5%,5.6% (active),31.4%,-26.8% (active),,-12.6% (active),31.8%,59.6%
CC1=CC(=O)C(C(C)=Nc2ccccc2Cl)C(=O)O1 (stereo not given),,96.9%,151%,104%,,,83.6%,140%,105%,99.5%
Cc1cc(C)c(OC(=O)CSc2nc3ccccc3c(=O)n2CCc2ccccc2)cc1C,,95.3%,110%,95.7%,89.4%,,94.5%,89.3%,90.5%,101%
